# Laboratory results published in PubChem BioAssay AID743060 (The Scripps Research Institute Molecular Screening Center, 2013).
# Assay: T. brucei methionyl-tRNA synthetase enzyme inhibition – biochemical, radioactivity, round 1, late-stage follow-up (AID 743060)
# Settings: purified enzyme, radiolabel aminoacylation, scintillation, 2 h; at 10 µM; stronger effect = higher value
row,Structure (SMILES),inhibition
1,COc1ccc(NC(=O)C2CC(=O)n3c(nc4ccccc43)N2)cc1 (stereo not given),-13.4%
2,O=C(Cn1cc(C(=O)c2ccco2)c2ccccc21)Nc1cccc(C(F)(F)F)c1,89%
3,C[C@H](O)[C@@H]1C(=O)N2CCc3c([nH]c4ccccc34)[C@@H]2C[C@@H]1N(C)Cc1ccc2c(c1)OCO2,80.4%
4,O=C(NCc1nc2ccccc2[nH]1)C1=C[C@@H](c2ccc3c(c2)OCO3)C[C@@H](OCCCCO)O1,93.7%
5,O=C(CC=NOCc1ccc([N+](=O)[O-])cc1)Nc1ccc(Br)cc1,84.7%
6,O=C(NCCc1nc2ccccc2[nH]1)c1ccc(Cl)cc1,74.2%
7,O=C(Cn1cc(C(=O)C(=O)N2CCOCC2)c2ccccc21)Nc1cccc(C(F)(F)F)c1,100%
8,CC(C)(C)[C@H]1C=C(C(=O)NCc2nc3ccccc3[nH]2)O[C@@H](OCc2ccc(CO)cc2)C1,83.8%
9,O=C(NCc1nc2ccccc2[nH]1)C1=C[C@H](c2ccc3c(c2)OCO3)C[C@H](OCCCCO)O1,79.4%
10,O=C(NNC(=O)c1ccc(-n2cncn2)c([N+](=O)[O-])c1)c1ccc(Cl)cc1,73%
11,CC(=O)c1ccc(N2CCN(C(=O)CCCn3c(=O)[nH]c4ccc(Br)cc4c3=O)CC2)cc1,97%
12,CCc1ccc2[nH]c3nc(SCC(=O)NCc4cccc(OC)c4)nnc3c2c1,0.65%
13,O=C(NCc1nc2ccccc2[nH]1)C1=C[C@H](c2ccccc2)C[C@H](OCc2ccc(CO)cc2)O1,61.8%
14,Clc1ccc(-c2nnc(SCc3nc4ccccc4[nH]3)o2)c(Cl)c1,97%
15,O=C(C[C@H]1C(=O)N(Cc2ccccc2)C[C@@H]1c1ccc(Br)cc1)Nc1ccc(Br)cc1,94.4%
16,Cn1c(CCNC(=O)c2ccc(Cl)cc2)nc2ccccc21,3.39%
17,O=C(Cn1cc(C(=O)C(=O)N2CCCC2)c2ccccc21)Nc1ccccc1,9.2%
18,CC(=O)N(CCc1ccccc1)C1CC(=O)N(c2ccc(Cl)cc2)C1=O (stereo not given),-17.1%

row,Structure (SMILES),inhibition
1,COc1ccccc1NC(=O)Cn1cc(C(=O)C(=O)N2CCOCC2)c2ccccc21,-13.7%
2,O=C(NCc1nc2ccccc2[nH]1)C1=C[C@H](c2ccc(Br)cc2)C[C@H](OCc2ccc(CO)cc2)O1,94.6%
3,CC1Cc2ccccc2N1C(=O)Cn1cc(C(=O)C(=O)N2CCOCC2)c2ccccc21 (stereo not given),-14.7%
4,O=C1[C@@H]2Cc3c([nH]c4ccccc34)C(c3cccc([N+](=O)[O-])c3)N2C(=O)CN1CCCO (stereo not given in full),97.5%
5,COc1ccccc1NC(=O)CSc1nnc2c(n1)[nH]c1ccc(C)cc12,14.5%
6,Cc1ccc(NC(=O)CN(C)C(=O)CCSc2ccc(F)cc2)cc1,67.3%
7,CCN(CCc1nc2ccc(C)cc2[nH]1)C(=O)c1ccc2ncccc2c1,-5.17%
8,O=C(NCc1nc2ccccc2[nH]1)C1=C[C@H](c2csc3ccccc23)C[C@H](OCCCCO)O1,97.8%
9,CNC(=S)N(CCc1ccccc1)C1CC(=O)N(c2ccc(Br)cc2)C1=O (stereo not given),99.7%
10,Clc1ccc(OCCSCc2nc3ccccc3[nH]2)cc1,44.8%
11,O=C(NCc1nc2ccccc2[nH]1)C1=C[C@@H](c2csc3ccccc23)C[C@@H](OCCCCO)O1,89.2%
12,O=C(CC=NOCc1ccc([N+](=O)[O-])cc1)Nc1ccc(Cl)cc1,86.5%
13,Cc1cccc(C(=O)NCCc2nc3ccccc3n2CCOc2ccccc2)c1,0.31%
14,CCO[C@H]1OC(C(=O)NCc2nc3ccccc3[nH]2)=C[C@@H](c2ccc(Br)cc2)[C@@H]1CCCO,81.6%
15,COc1ccccc1NS(=O)(=O)c1cccc(NC(=O)Nc2ccccc2)c1,95.1%
16,O=C(NCc1nc2ccccc2[nH]1)C1=C[C@@H](c2ccccc2)C[C@@H](OCc2ccc(CO)cc2)O1,94.3%
17,CC(CC(=O)Nc1cccc(Br)c1)=NNC(=O)c1ccc(O)cc1O,90.5%
